Assay outcomes deposited in PubChem by National Center for Advancing Translational Sciences (NCATS).
HADH2 inh – HADH2 (human) dehydrogenase inhibition; Q99714; recombinant HADH2, NADH fluorescence, beta-hydroxybutyryl-CoA; Potency, µM (doses to about 57.1 µM), most hits filed as inhibitors; 73,000 compounds, 3.4% hits; also: nearly all actives have a fitted effect of over 60% in size
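E. coli-expressed His-tagged HADH2 tested at 20 nM in alkaline Tris buffer (pH 9.0); oxidation of 90 uM beta-hydroxybutyryl-CoA with 1 mM NAD+ tracked fluorimetrically for 4 min.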
4MU fluor – compound fluoresces in the 4-MU spectral region; max dye-equivalent concentration, M; AID 589; 59,000 compounds, 11% hits; compound autofluorescence, 340/450 nm, 4-MU equivalents; hits give high values; in the data active = max dye-equivalent concentration above about 10 nM; inconclusive = mostly about 1.1 nM to 9.6 nM
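Intrinsic fluorescence at 340/450 nm (ex/em) was read after 15 min at room temperature in pH 8.0, 100 mM Tris. Each compound concentration expressed as 4-MU-equivalent concentration from a six-point 4-MU standard series on each plate.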
AID923 – qHTS Assay for Allosteric/Competitive Inhibitors of Caspase-1: Spectroscopic Profiling in AFC Spectral Region; compound fluorescence, AFC spectral region (405/520 nm); Potency, µM (series often up to 57.5 µM), usual class: activators; 75,000 compounds, 1.1% hits; AID 923, 2007
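Compound autofluorescence profiled at 405 nm ex/520 nm em during kinetic caspase 1 run (50 nM enzyme, 5 uM Ac-WEHD-AFC, HEPES pH 7.5, 10 mM DTT). Titration up to 57 uM; baseline from regression intercept, normalized to AFC standard curve.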
GBA mod – alters purified human glucocerebrosidase activity; Potency, µM; 48,000 compounds, 1.1% hits; AID 360; purified enzyme, resorufin glucoside fluorescence (screen aimed at inhibitors), 20 min; in the data active = potency below about 15 µM; inconclusive = mostly about 16 µM to 33 µM;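 also: the screen sought inhibitors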
Target sequence (P04062 whole entry, looked up): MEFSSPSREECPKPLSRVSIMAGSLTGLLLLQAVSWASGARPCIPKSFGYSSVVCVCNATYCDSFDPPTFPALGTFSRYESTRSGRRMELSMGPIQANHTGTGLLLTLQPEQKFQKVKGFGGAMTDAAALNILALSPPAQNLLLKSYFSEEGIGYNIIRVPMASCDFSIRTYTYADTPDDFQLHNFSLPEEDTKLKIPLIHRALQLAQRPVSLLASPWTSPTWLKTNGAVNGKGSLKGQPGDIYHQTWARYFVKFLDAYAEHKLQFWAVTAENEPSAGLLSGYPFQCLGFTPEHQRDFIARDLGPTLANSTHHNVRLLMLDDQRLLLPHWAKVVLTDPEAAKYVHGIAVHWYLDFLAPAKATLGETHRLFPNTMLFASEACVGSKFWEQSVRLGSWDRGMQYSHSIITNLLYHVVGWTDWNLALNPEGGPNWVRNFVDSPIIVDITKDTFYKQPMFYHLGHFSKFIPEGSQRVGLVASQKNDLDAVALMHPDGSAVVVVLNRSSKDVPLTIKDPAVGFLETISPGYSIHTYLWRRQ
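Compounds titrated against 0.2 nM normal enzyme, 30 uM resorufin beta-D-glucopyranoside substrate, citrate/phosphate buffer with taurocholate and tween-20, pH 5.9. Reaction ran 20 min at room temperature; fluorescence (Ex 548/Em 600) gave AC50.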
A350 fluor – A350 region autofluorescence; 59,000 compounds, 11% hits; Compound autofluorescence, 340/450 nm, Alexa 350 dye-equivalents; hits give high values; max dye-equivalent concentration, M; in the data active = max dye-equivalent concentration above about 10 nM; inconclusive = mostly about 1.1 nM to 9.6 nM
HSD17B inh – inhibitors of human HSD17B10 dehydrogenase; Q99714; recombinant HSD17B10, NADH fluorescence kinetic; Potency, µM (series often up to 57.1 µM), most hits filed as inhibitors; 75,000 compounds, 7.6% hits;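 also: the protocol describes HADH2 (HSD17B10) and not the HSD17B4 of the title; nearly all actives have a fitted effect of over 70% in size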
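20 nM HADH2, pH 9.0 Tris/Tween; cpd preinc 15 min RT; start w/ 1 mM NAD+ + 90 uM b-hydroxybutyryl-CoA; kinetic fluor ex360/em450 q30s x 4 min; delta last-first.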
Numbers stand for hits; – = inactive; ? = inconclusive; · = no result shown; [ ] = remark or other dose. Sampled rows, rich in hits. Any-hit rate of the full collection: about 13%. Unless noted, calls follow the shape of the dose curve; as a rule, active = well fitted curve in the direction sought with a large enough effect; inconclusive = small, poorly fitted or top-dose-only effect, or another doubt; inactive = no such curve, though single readings can be large; an effect the other way counts as inactive or inconclusive.

SMILES	HADH2 inh	4MU fluor	AID923	GBA mod	A350 fluor	HSD17B inh
CCC1(CCSC(=N)N)C(=O)NC(=O)NC1=O	–[11.4 µM]	–	–[11.5 µM]	·	–	–[11.4 µM]
CN1CCN(c2ccc3ccccc3n2)CC1	–	1.7e-08M	–	·	1.6e-08M	–
COc1ccc(-c2cc(C(F)(F)F)n3nc(C(=O)N4CCC5(CC4)OCCO5)cc3n2)cc1OC	–	1e-08M	–	–	?	?
Cc1ccc(-c2cn3c(=S)[nH]nc3s2)cc1	32µM	–	–	–	–	?
Cc1c([C@@H](C)[C@H]2NC[C@H](C)C[C@@H]2O)ccc2c1C[C@@H]1[C@H]2CC=C2C[C@@H](O)CC[C@@]21C	–[11.4 µM]	–	–[11.5 µM]	·	–	–[11.4 µM]
C=CCC1(C(C)CCC)C(=O)N=C(S)NC1=O (configuration not stated)	·	·	–	·	·	–
CN1CC=C2C(C#N)=C(N)C(C#N)(C#N)C(c3ccncc3)C2C1 (configuration not stated)	·	3.5e-07M	·	·	4e-07M	·
Cc1ccc2nc(N3CCN(C)CC3)[nH]c2c1	–	–	–	–	–	–
CCOC(=O)c1ccccc1N	?	·	–	·	·	32µM
C[C@@H]1O[C@H](O[C@H]2C[C@@H](O)[C@]3(CO)[C@H]4[C@H](O)C[C@]5(C)[C@@H](C6=CC(=O)OC6)CC[C@@]5(O)[C@H]4CC[C@]3(O)C2)[C@@H](O)[C@H](O)[C@H]1O	–	–	·	·	–	·
O=C(O)C(C(=O)O)P(=S)(S)c1ccccc1 (configuration not stated)	–[11.4 µM]	–	–[11.5 µM]	·	–	–[11.4 µM]
CN(N=O)c1cc(O)ccc1O	2µM	–	–	·	–	10µM
Nc1ccccc1C(=O)OC1CSC1	?	·	–	·	·	32µM
CN(C(=O)Cc1ccc(Cl)c(Cl)c1)[C@H](CN1CCCC1)c1cccc(N=C=S)c1	–	·	–	·	·	–
CCCN1C[C@H](C)N([C@H](c2ccc(C(=O)N(CC)CC)cc2)c2cccc(OC)c2)C[C@H]1C	–	·	–	·	·	–
O[N+]1=CC=CCC1=S.On1ccccc1=S.[Zn]	·	·	–	·	·	?
COC(=O)c1ccc2ccn(CC(=O)NC(C)C)c2c1	25µM	1.2e-08M	–	–	1.5e-08M	25µM
